# Screening results deposited in PubChem BioAssay by National Center for Advancing Translational Sciences (NCATS).
# Compounds with a hit are over-represented: about 8.7% of the library has one in this group of screens.
# Sfp inh = inhibitors of Bacillus subtilis Sfp phosphopantetheinyl transferase | Q9F4F7 | Biochemical Sfp PPTase activity, qHTS | Potency, µM, actives largely listed as inhibitors | 310,000 tested, 3.5% active | AID 1490;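 note: the enzyme is Sfp with the accession as filed and its product quenches rhodamine fluorescence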
#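 Sfp 15 nM + cpd, 15 min RT; start w/ rhodamine-CoA 5 uM, BHQ-2-YbbR 12.5 uM (final); 50 mM Hepes pH 7.6, 10 mM MgCl2, 0.01% NP-40, 0.01% BSA; read 525/598 nm at 0 and 30 min.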
# HP1b chromo inh = inhibitors of HP1-beta chromodomain binding to methylated histone tails. P83916. AlphaScreen HP1-beta / biotin-H3K9me3 peptide binding. Potency, µM (top dose mostly 114 µM), actives largely listed as inhibitors. 390,000 tested, 0.56% active; note: nearly all actives have a fitted effect of over 70% in size
# Target sequence (P83916 whole entry, looked up): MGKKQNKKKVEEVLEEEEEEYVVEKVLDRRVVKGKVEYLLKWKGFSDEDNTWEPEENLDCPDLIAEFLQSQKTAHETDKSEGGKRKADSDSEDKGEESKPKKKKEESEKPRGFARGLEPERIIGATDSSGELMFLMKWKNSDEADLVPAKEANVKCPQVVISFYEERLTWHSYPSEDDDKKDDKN
#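 Compound inhibition of the preformed complex between 50 nM HP1-beta and 50 nM biotinylated H3K9me3 peptide was read by AlphaScreen. Buffer was PBS pH 7.4 with 0.01% Tween-20. Incubations ran 30 min at room temperature, with 10 ug/mL donor/acceptor beads.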
# JMJD2A Tudor = blocks the human JMJD2A Tudor domain; AlphaScreen JMJD2A-Tudor / H3K4me3 peptide binding; 390,000 tested, 4.4% active; O75164; Potency, µM (series often up to 114 µM), usual class: inhibitors; note: nearly all actives have a fitted effect of over 50% in size
# ALOX12 inh = ALOX12 (human) lipoxygenase inhibition. P18054. purified 12hLO, xylenol orange hydroperoxide absorbance. Potency, µM (top dose mostly 108 µM), hits mostly inhibitors. 580,000 tested, 1.1% active
#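 Purified human 12hLO at 150 nM in 25 mM Hepes, 0.01% Triton X-100, pH 7.0, preincubated 15 min at room temperature with compound. Reaction started with 40 uM arachidonic acid, 30 min at room temperature. Hydroperoxide measured by Fe-xylenol orange, 573/405 nm absorbance ratio.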
# BAZ2B inh = inhibitors of human BAZ2B bromodomain; Q9UIF8; AlphaScreen BAZ2B-H3K14Ac peptide displacement; Potency, µM (titrated, usually from 114 µM), hits mostly inhibitors; 360,000 tested, 4.4% active; note: nearly all actives have a fitted effect of over 60% in size
#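 AlphaScreen displacement: compounds (up to 110uM) incubated 30 min at room temperature with a preformed 50 nM BAZ2B/50 nM biotinylated H3K14Ac peptide complex in PBS pH 7.4 with Tween-20. Donor and acceptor beads at 10 ug/mL final added, 20 min light-protected before reading.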
# G9a inh = G9a (human) methyltransferase inhibition; 350,000 tested, 8.8% active; Potency, µM (top dose mostly 102 µM), most hits filed as inhibitors; Q96KQ7; G9a H3K9 monomethylation, AlphaScreen, 2 h; note: nearly all actives have a fitted effect of over 75% in size
# Target sequence (Q96KQ7 913-1193 limits assumed): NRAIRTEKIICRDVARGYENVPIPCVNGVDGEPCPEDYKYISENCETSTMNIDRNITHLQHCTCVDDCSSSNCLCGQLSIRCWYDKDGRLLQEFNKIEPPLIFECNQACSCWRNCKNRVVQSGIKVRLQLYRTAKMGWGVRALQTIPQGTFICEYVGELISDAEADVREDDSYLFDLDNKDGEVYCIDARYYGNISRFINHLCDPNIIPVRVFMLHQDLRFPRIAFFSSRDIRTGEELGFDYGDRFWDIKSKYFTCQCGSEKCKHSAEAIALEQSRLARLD
#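 AlphaScreen read-out: biotin-H3K9 peptide (500 nM) methylation by 20 nM enzyme with 20 uM SAM, 2 h at room temperature after 15 min compound preincubation; anti-monomethyl H3K9 antibody plus donor/acceptor beads, 10 min dark.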
# Hits are given with their value; 0 = inactive; ? = inconclusive; - = no result given; ! = not active in a repeat; [ ] = remark or other dose. Calls come from the whole dose curve; as a rule, active = well fitted curve in the direction sought with a large enough effect; inconclusive = small, poorly fitted or top-dose-only effect, or another doubt; inactive = no such curve, though single readings can be large; an effect the other way counts as inactive or inconclusive.
SMILES,Sfp inh,HP1b chromo inh,JMJD2A Tudor,ALOX12 inh,BAZ2B inh,G9a inh
CCN(CC)C(=O)Nc1c(C)n(C)n(-c2ccccc2)c1=O,0,0,0,0,0,0
CCOC(=O)c1cccc(NC(=O)[C@H](C(C)C)n2nnc3ccccc3c2=O)c1,-,-,-,0,-,-
COc1ccc(NC(=S)NNc2ccc(C(=O)O)cc2)cc1,0,?,0,0,0,79µM
CC(Cc1cccc(C(F)(F)F)c1)NCCOC(=O)c1ccccc1 (stereo not drawn),0,0,0,?,0,13µM!
O=C(NC(=S)NCC1CCCO1)c1ccc(Cl)cc1 (stereo not drawn),0,0,0,40µM,0,0
CC(C(=O)NC1CC1)N1CCC(c2cc3ccccc3[nH]2)CC1 (stereo not drawn),-,-,-,0,-,-
CCOc1ccc(-n2c(Cc3cc(=O)[nH]c(=O)[nH]3)nnc2SCC(N)=O)cc1,0,0,0,0,?,44.7µM
c1ccc(CNc2c3ccccc3nc3ccccc23)cc1,0,0,0,0,0,0[2.33 µM]
CCOC(=O)COn1c(=O)c(-c2ccc(OC)cc2)[n+]([O-])c2ccccc21,0,0,0,0,0,0[2.33 µM]
O=C(c1cccs1)N1CCN(Cc2ccccc2)CC1,0,0,0,0,0,0
Cc1ccc(Cn2c(=N)n(CC(=O)c3ccc([N+](=O)[O-])cc3)c3ccccc32)cc1,35µM,0,0,?,0,50µM
O=C(O)CCCNC(=O)Cn1ccc2ccc(Br)cc21,-,-,-,0,-,-
O=C(NCc1ccco1)c1ccc([N+](=O)[O-])o1,0,?,56.2µM,0,44.7µM,44.7µM
COc1ccc(/C=N/Nc2nc3ccccc3s2)cc1O,0,0,0,0,0,?
Cc1ccc(OCCN2C(=O)C(=O)c3cc(C)ccc32)cc1,0,?,56µM,?,35µM,25µM
COc1ccc(Nc2nc(-c3ccccc3O)nc3ccccc23)c(OC)c1,-,-,-,0,-,-
CC1CCN(c2nc3c(s2)c(=O)n(C(C)C)c(=O)n3CC(=O)Nc2cccc(Cl)c2)CC1,-,-,-,0,-,-
CC(=O)N1CCc2cc(C(=O)CN3CCCCC3)ccc21,0,0,0,0,0,50.1µM
Cc1ccc(NC(=O)c2cc3c(N4CCSCC4)nc(C)cn3n2)c(C)c1,-,-,-,0,-,-
O=C(NCc1cc2n(n1)CCN(C1CCCCC1)C2)c1noc2c1CCCC2,-,-,-,0,-,-
CCNCc1ccc(-c2ccc(C(=O)OC)cc2)o1,-,-,-,0,-,-
Cc1noc(C)c1C(=O)Nc1sc2c(c1C(N)=O)CCCCC2,44.7µM,0,0,0,?,?
COc1cc(CNC2CCCCC2OC)cc(OC)c1 (stereo not drawn),0,?,5.62µM,0,56.2µM,?
COc1ccc(N=c2sc3ccccc3n2C)cc1,0,0,0,0,0,0
COCCNC(=O)[C@@H]1C[C@@H](O)CN1C1CCN(C(=O)c2ccc3c(c2)OCO3)CC1,-,-,-,0,-,-
SMILES,Sfp inh,HP1b chromo inh,JMJD2A Tudor,ALOX12 inh,BAZ2B inh,G9a inh
COc1ccc(C(=O)CN2CCN(S(=O)(=O)c3cccc([N+](=O)[O-])c3)CC2)cc1OC,35.5µM,0,0,0,0,8.91µM
COc1ccc2c(c1)Cc1sc(NC(=O)c3cccs3)nc1-2,25.1µM,0,0,0,0,0
CCOC(=O)Cn1c(=O)n2nc(Cc3ccccc3)nc2c2c3c(sc21)COC(C)(C)C3,-,-,-,0,-,-
COc1cc(CNC(=O)Cc2ccsc2)ccn1,-,-,-,0,-,-
c1cc2nsnc2cc1CN1CCCN(C2CCCC2)CC1,-,-,-,0,-,-
CCC(Cn1ccnc1)NC(=O)c1cccc(NCc2ccc(F)cc2)c1 (stereo not drawn),-,-,-,0,-,-
COc1ccc(CNC(=O)C2CCC(=O)N(CC3CCCCC3)C2)cc1 (stereo not drawn),0,0,0,0,0,0
COc1ccc(-c2[nH]c(-c3cc(OC)c4c(c3)OCO4)nc2-c2ccccc2)cc1,0,?,?,0,?,40µM
O=C(c1cccc(NS(=O)(=O)c2ccc(Br)cc2)c1)N1CCN(c2ccccc2O)CC1,-,0,0,?,0,50.1µM
Cc1cc(-c2cccc([N+](=O)[O-])c2)nc2ccccc12,0,0,0,0,0,12.6µM
